Assay results: PubChem BioAssay
Several values for one entry are separate records, joined by “and”; a condition that tells them apart may be missing. Equal entries are not always repeated. Activity calls are given as the source filed them.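 The calls were made as follows, unless noted: active = normalized viability below 100% at a tested concentration; inactive = the rest.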

Assays:
[1] = Wnt pathway potentiators raising nuclear beta-catenin – imaging, WNT3A-conditioned medium, mouse C2C12, NPC library, primary screen (AID 1117326; in the data active = nuclear beta-catenin stimulation mostly above about 4.2%, no sharp cut-off; inactive = mostly below about 10%); details: stronger effect = higher value
[2] = stimulators of insulin release from INS-1E, primary screen, cell-based, 5 mM glucose, NPC library (AID 1117329;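 active = compound raises insulin release from rat beta cells at 5 mM glucose, no numeric limit stated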); details: rat INS-1E insulin secretion, at 10 µM, stronger effect = higher value
[3] = growth inhibition of GSK3B-pretreated HCT116 cells – cell-based, CellTiter-Glo, 0.2 to 20 µM (AID 1117336;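 active = compounds lowering colon cancer cell viability after pretreatment blocking the GSK3B kinase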); details: HCT116 viability after GSK3B inhibitor, at 20 µM, stronger effect = higher value
[4] = inhibition of endothelial tube formation, primary screen, imaging, VEGF stimulated, CD31 staining, tube area, NPC library (AID 1117340;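 active = compound that reduces growth-factor-driven endothelial tube area in a mixed cell culture, no cutoff stated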); details: VEGF-stimulated ADSC/ECFC co-culture, at 10 µM, stronger effect = higher value
[5] = GLP1 release stimulators, primary, NCI-H716, NPC library (AID 1117341;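 active = compound raises GLP1 secretion from the human gut endocrine cells, with no numeric limit stated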); details: NCI-H716 cells, at 10 µM, stronger effect = higher value
[6] = HCT116 colon cancer cell growth inhibition, primary screen, CellTiter-Glo luminescence, NPC library (AID 1117342;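 active = compounds that lower survival of HCT116 colon cancer cells in the luminescence readout, no numeric limit stated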); details: at 20 µM (top of the series)
[7] = reduced SW480 viability measured with CellTiter-Glo, NPC library, primary (AID 1117343;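 active = compounds that lower viability of the colon cancer cells in the luminescence readout, with no numeric limit stated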); details: CellTiter-Glo luminescence; at 20 µM (top of the series)
[8] = NPC library primary testing for decreased DLD-1 cell viability via CellTiter-Glo (AID 1117346;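 active = compounds that lower survival of DLD-1 colon cancer cells in the luminescence readout, no cutoff given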); details: DLD-1 viability, CellTiter-Glo luminescence; at 20 µM (top of the series)
[9] = target: 6-phosphogluconate dehydrogenase, decarboxylating (Homo sapiens) (UniProt P52209); assay: inhibition of human phosphogluconate dehydrogenase – biochemical, recombinant enzyme, NADPH absorbance, primary screen (AID 1159550;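 active = at least 20% inhibition of 6-phosphogluconate dehydrogenase activity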); details: recombinant 6PGD, NADPH absorbance 341 nm; at 10 µM; stronger effect = higher value
[10] = modulation of C. elegans fzo-1 (AID 1259413; call rule not given here;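 also: fzo-1 mutant C. elegans worms in liquid wells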); details: C. elegans fzo-1 modulator screen, mean read-out; stronger effect = higher value
[11] = EMT-state selective cytotoxicity in co-culture – imaging, PC-3E GFP, TEM4-18 mCherry, primary screen (AID 1345086;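 active = compounds killing one labelled cell type while sparing the other, by normalised counts and ratio limits, not self-fluorescent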;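 as to all read-outs here: cells exposed to compound for 72 h before imaging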;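 as to red/green cell ratio (normalised): normalised mesenchymal count divided by normalised epithelial count so high means epithelial killing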); details: PC-3E GFP / TEM4-18 mCherry co-culture, imaging cell counts, at 1 µM; for red/green cell ratio (normalised): actives lie on both sides, counts scaled to control wells, 1 = unselective
[12] = viability loss with induced miR-34 in A549 – imaging, A549 dox-inducible miR-34, nuclei and caspase counts, primary screen (AID 1347080); details: A549 miR-34 inducible, Hoechst nuclei count, 48 h
[13] = MELAS cybrid and Rieske KO viability enhancers – cell-based, MELAS cybrids, Rieske KO mouse fibroblasts, CellTiter-Glo, primary screen (AID 1508586;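 active = mean z-score across replicates of 1.96 or higher in either the MELAS or the Rieske mutant cell line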;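 also: z relative to plate mean and SD of compound and empty wells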); details: low glucose
[14] = target: NAD(+) hydrolase SARM1 (Homo sapiens) (UniProt Q6SZW1); assay: blocking NAD cleavage by SARM1 SAM-TIR – cell lysate, NAD-Glo luminescence (AID 1508614;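 active = compound whose remaining NAD level is above about 45 nM, limit read from the data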;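 also: higher remaining NAD means stronger inhibition of SARM1 NADase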); details: SAM-TIR HEK293T lysate NADase, at 1 µM, stronger effect = higher value
[15] = target: Mitogen-activated protein kinase 7 (Homo sapiens) (UniProt Q13164); assay: Gal4-ERK5 driven luciferase induction – cell-based, HTS, primary screen (AID 1508626;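 active = luciferase signal above three times the same-plate solvent-only control wells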;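 also: luciferase driven by Gal4-ERK5 fusion binding five Gal4 sites before minimal TATA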); details: HeLa Gal4-ERK5 transactivation, 18 h, at 5 µM, stronger effect = higher value
[16] = tested on: F380Y; assay: BK channel mutant inhibitors and activators – cell-based, U2OS BacMam, thallium flux, beta subunits, selectivity assay, profiling panel (AID 1259406;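 active = thallium flux through the channel raised or lowered by more than 3 SD from vehicle-only wells, actives on both sides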;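 also: initial slope of Thallos dye fluorescence rise after thallium is added; log ratio against the mean of 0.3% DMSO vehicle wells on the same plate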); details: U2OS BacMam BK variants, at 30 µM
[17] = tested on: F380Y/beta1; assay: as above; details: U2OS BacMam BK variants, at 30 µM
[18] = tested on: F380Y/beta2Delta; assay: as above; details: U2OS BacMam BK variants, at 30 µM
[19] = drug combination growth inhibition, ovarian cancer – cell-based, oncology-focused library, rucaparib conditional, profiling panel (AID 1508598); details: patient-derived ovarian cancer cells, CellTiter-Glo viability, 144 h, stronger effect = lower value
[20] = measured here: epithelial PC-3E GFP cell survival
[21] = measured here: mesenchymal TEM4-18 mCherry cell survival
[22] = MELAS cybrid survival, CellTiter-Glo 48 h, stronger effect = higher value
[23] = Rieske KO mouse fibroblast survival, CellTiter-Glo 72 h

Chain of NAD(+) hydrolase SARM1 (Homo sapiens) (Q6SZW1 whole entry, looked up, the tested form may be a part): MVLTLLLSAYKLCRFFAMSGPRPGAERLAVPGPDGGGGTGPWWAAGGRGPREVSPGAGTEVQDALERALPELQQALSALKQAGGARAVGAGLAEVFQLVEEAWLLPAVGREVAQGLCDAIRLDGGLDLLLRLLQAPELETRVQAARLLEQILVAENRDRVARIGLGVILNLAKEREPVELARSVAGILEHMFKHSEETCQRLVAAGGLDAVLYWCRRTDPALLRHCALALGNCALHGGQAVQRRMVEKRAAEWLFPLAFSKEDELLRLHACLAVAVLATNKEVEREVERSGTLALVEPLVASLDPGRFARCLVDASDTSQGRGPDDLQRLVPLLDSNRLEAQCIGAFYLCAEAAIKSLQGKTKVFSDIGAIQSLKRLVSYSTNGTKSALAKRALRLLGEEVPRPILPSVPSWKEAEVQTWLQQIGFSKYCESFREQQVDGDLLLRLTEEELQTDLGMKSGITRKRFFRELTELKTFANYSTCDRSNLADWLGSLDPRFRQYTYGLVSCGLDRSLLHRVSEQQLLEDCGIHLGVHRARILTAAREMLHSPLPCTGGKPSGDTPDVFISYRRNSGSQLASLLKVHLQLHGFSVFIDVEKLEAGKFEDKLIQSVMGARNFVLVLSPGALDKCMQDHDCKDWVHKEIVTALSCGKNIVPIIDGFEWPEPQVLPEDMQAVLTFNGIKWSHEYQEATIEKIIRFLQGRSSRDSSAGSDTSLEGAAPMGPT
Chain of 6-phosphogluconate dehydrogenase, decarboxylating (Homo sapiens) (P52209 whole entry, looked up): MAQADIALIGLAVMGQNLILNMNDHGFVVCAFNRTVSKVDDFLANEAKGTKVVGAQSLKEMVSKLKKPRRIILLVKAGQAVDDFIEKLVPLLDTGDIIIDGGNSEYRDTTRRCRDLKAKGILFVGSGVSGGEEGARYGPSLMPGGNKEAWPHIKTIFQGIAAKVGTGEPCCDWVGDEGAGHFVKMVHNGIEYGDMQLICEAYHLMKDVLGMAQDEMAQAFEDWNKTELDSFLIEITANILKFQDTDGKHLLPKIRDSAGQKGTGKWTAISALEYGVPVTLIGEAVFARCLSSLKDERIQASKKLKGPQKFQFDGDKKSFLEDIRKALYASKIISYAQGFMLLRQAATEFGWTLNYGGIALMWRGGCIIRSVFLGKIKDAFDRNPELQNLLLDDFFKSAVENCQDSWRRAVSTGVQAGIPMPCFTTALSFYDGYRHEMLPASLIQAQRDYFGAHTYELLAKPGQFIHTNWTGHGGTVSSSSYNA
Chain of Mitogen-activated protein kinase 7 (Homo sapiens) (Q13164 whole entry, looked up, the tested form may be a part): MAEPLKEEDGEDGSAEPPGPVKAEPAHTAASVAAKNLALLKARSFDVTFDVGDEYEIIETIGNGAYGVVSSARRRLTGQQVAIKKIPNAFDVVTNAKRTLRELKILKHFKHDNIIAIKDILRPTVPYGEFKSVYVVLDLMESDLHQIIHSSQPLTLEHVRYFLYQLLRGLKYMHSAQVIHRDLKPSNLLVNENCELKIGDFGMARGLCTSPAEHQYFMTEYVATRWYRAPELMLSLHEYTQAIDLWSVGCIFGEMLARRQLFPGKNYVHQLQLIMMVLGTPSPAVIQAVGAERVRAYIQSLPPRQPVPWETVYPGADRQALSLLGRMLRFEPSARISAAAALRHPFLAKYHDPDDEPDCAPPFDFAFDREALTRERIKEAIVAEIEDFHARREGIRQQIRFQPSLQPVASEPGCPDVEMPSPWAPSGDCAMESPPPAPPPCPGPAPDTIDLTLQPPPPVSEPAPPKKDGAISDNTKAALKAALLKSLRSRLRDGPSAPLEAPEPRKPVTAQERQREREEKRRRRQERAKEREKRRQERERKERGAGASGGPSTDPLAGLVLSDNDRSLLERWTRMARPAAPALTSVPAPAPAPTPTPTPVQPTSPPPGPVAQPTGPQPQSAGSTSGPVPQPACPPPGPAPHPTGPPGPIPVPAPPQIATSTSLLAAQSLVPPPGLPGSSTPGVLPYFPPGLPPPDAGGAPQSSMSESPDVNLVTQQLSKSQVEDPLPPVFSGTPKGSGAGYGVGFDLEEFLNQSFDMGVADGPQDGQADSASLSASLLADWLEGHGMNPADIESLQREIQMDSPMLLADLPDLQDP

CCCc1cc(=O)[nH]c(=S)[nH]1
1.05: normalised cell number [11, 20]
inactive: nuclear beta-catenin stimulation ([1]; at 10 µM) 0.6% | insulin secretion stimulation [2] -0.9% | viability decrease [3] -14.4% | tube area decrease [4] 8.2% | GLP1 secretion stimulation [5] -0.8% | inhibition of viability [6] -19.2% | viability decrease (inhibition) [7] -1.9% | viability decrease (inhibition) [8] -28.7% | inhibition [9] -7.2% | mean signal [10] 248 | red/green cell ratio (normalised) [11] 1.26 | z-score [13, 22] -0.276 and 0.0359 | remaining NAD [14] 10 nM | luciferase signal [15] 88 AU | log fold change Tl+ flux [16] 0.00762 | log fold change Tl+ flux [18] -0.0326
active: log fold change Tl+ flux [17] -0.132
0.644 and -0.188: z-score [13, 23]
10600 and 9200 and 7970: cell count ([12]; measured here: total cells with miR-34 induction, stronger effect = lower value)
1.49 and 1.36 and 2.91: fold change ([12]; measured here: relative caspase fold change +Dox/-Dox)
0.8%: nuclear beta-catenin stimulation ([1]; stimulation, at 2 µM)
1.32: normalised cell number [11, 21]

CC(C)C(=O)Nc1ccc([N+](=O)[O-])c(C(F)(F)F)c1
-0.2%: nuclear beta-catenin stimulation ([1]; stimulation, at 2 µM)
0.95: normalised cell number [11, 21]
0.471 and 0.28 and 0.177: z-score [13, 23]
0.92: normalised cell number [11, 20]
inactive: nuclear beta-catenin stimulation ([1]; at 10 µM) 0.6% | insulin secretion stimulation [2] 3.4% | viability decrease [3] 13.4% | tube area decrease [4] -12.8% | GLP1 secretion stimulation [5] -0.5% | inhibition of viability [6] 25.5% | viability decrease (inhibition) [7] 40.5% | viability decrease (inhibition) [8] -3.7% | inhibition [9] -5.89% | mean signal [10] 187 | red/green cell ratio (normalised) [11] 1.03 | z-score [13, 22] -0.353 and 0.314 and 0.345 | viability ([19]; at 0.000305 µM, OCI-C5x cells, with rucaparib 10 µM, 100% = cells with rucaparib alone) 102% | viability ([19]; at 0.000305 µM, OCI-C5x cells, without rucaparib) 114% | viability ([19]; at 0.000305 µM, OCI-P5x cells, without rucaparib) 103% | viability ([19]; at 0.00122 µM, OCI-C5x cells, with rucaparib 10 µM, 100% = cells with rucaparib alone) 114% | viability ([19]; at 0.00122 µM, OCI-C5x cells, without rucaparib) 115% | viability ([19]; at 0.00122 µM, OCI-P5x cells, without rucaparib) 104% | viability ([19]; at 0.00488 µM, OCI-C5x cells, with rucaparib 10 µM, 100% = cells with rucaparib alone) 111% | viability ([19]; at 0.00488 µM, OCI-C5x cells, without rucaparib) 113% | viability ([19]; at 0.00488 µM, OCI-P5x cells, with rucaparib 20 µM, 100% = cells with rucaparib alone) 107% | viability ([19]; at 0.00488 µM, OCI-P5x cells, without rucaparib) 106% | viability ([19]; at 0.0195 µM, OCI-C5x cells, with rucaparib 10 µM, 100% = cells with rucaparib alone) 114% | viability ([19]; at 0.0195 µM, OCI-C5x cells, without rucaparib) 118% | viability ([19]; at 0.0195 µM, OCI-P5x cells, with rucaparib 20 µM, 100% = cells with rucaparib alone) 104% | viability ([19]; at 0.0195 µM, OCI-P5x cells, without rucaparib) 105% | viability ([19]; at 0.0781 µM, OCI-C5x cells, with rucaparib 10 µM, 100% = cells with rucaparib alone) 112% | viability ([19]; at 0.0781 µM, OCI-C5x cells, without rucaparib) 116% | viability ([19]; at 0.0781 µM, OCI-P5x cells, with rucaparib 20 µM, 100% = cells with rucaparib alone) 103% | viability ([19]; at 0.0781 µM, OCI-P5x cells, without rucaparib) 112% | viability ([19]; at 0.313 µM, OCI-C5x cells, with rucaparib 10 µM, 100% = cells with rucaparib alone) 109% | viability ([19]; at 0.313 µM, OCI-C5x cells, without rucaparib) 109% | viability ([19]; at 0.313 µM, OCI-P5x cells, with rucaparib 20 µM, 100% = cells with rucaparib alone) 109% | viability ([19]; at 0.313 µM, OCI-P5x cells, without rucaparib) 115% | viability ([19]; at 1.25 µM, OCI-C5x cells, with rucaparib 10 µM, 100% = cells with rucaparib alone) 107% | viability ([19]; at 1.25 µM, OCI-C5x cells, without rucaparib) 118% | viability ([19]; at 1.25 µM, OCI-P5x cells, with rucaparib 20 µM, 100% = cells with rucaparib alone) 101% | viability ([19]; at 1.25 µM, OCI-P5x cells, without rucaparib) 113% | viability ([19]; at 5 µM, OCI-C5x cells, with rucaparib 10 µM, 100% = cells with rucaparib alone) 112% | viability ([19]; at 5 µM, OCI-C5x cells, without rucaparib) 133% | viability ([19]; at 5 µM, OCI-P5x cells, with rucaparib 20 µM, 100% = cells with rucaparib alone) 104% | viability ([19]; at 5 µM, OCI-P5x cells, without rucaparib) 112% | remaining NAD [14] 10 nM | luciferase signal [15] 76 AU | log fold change Tl+ flux [16] 0.0165 | log fold change Tl+ flux [17] 0.104 | log fold change Tl+ flux [18] -0.0159
active: viability ([19]; at 0.000305 µM, OCI-P5x cells, with rucaparib 20 µM, 100% = cells with rucaparib alone) 93.2% | viability ([19]; at 0.00122 µM, OCI-P5x cells, with rucaparib 20 µM, 100% = cells with rucaparib alone) 98.6%
